Experimental data: article PMC7862700, “An all-to-all approach to the identification of sequence-specific readers for epigenetic DNA modifications on cytosine”

Legend:
Test in all cases: DAPPL (digital affinity profiling via proximity ligation, sequencing); 10 mM Tris-HCl pH 7.5, 50 mM NaCl, 1 mM DTT, 4% glycerol, room temperature, 30 min; GST-TFs on glutathione beads, 16-mer random dsDNA library, 0.1% formaldehyde crosslink after washing; high values mean tight binding
[1] = target: T1, FLI1 (Homo sapiens, UniProt Q01543 1-452); details: protein: recombinant; tags: N-terminal GST; dsDNA, one strand shown
T1 sequence: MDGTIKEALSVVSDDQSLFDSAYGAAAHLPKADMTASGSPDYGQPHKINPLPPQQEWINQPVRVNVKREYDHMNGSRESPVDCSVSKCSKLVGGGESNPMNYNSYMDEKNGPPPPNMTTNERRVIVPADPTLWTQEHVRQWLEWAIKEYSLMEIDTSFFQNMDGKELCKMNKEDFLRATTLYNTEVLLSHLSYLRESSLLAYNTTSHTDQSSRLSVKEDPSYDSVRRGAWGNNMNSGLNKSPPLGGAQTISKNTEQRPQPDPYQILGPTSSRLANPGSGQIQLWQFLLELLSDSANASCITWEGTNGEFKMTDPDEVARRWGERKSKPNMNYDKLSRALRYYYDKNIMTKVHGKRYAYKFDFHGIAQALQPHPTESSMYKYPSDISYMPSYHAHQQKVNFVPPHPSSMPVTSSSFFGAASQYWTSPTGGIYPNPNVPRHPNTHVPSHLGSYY
How it was run: (§1)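 Pools of DNA-barcoded human transcription factors, expressed in yeast as GST fusions on glutathione beads and combined with a tag-only sample, were incubated with 200 nmole of a 16-mer random double-stranded DNA library. Incubation took 30 min at room temperature in Tris/NaCl/DTT/glycerol buffer and was followed by washing, 0.1% formaldehyde crosslinking, proximity ligation (BsaI/T4 ligase, 1 h, 37 °C), PCR amplification and sequencing on an Illumina NextSeq500. Binding signal is the ratio of a hexamer's read frequency for a factor to its frequency for the tag-only sample.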

[2] = target: T2, ELK1 (Homo sapiens, UniProt P19419 1-428); details: protein: recombinant; tags: N-terminal GST; dsDNA, one strand shown
T2 sequence: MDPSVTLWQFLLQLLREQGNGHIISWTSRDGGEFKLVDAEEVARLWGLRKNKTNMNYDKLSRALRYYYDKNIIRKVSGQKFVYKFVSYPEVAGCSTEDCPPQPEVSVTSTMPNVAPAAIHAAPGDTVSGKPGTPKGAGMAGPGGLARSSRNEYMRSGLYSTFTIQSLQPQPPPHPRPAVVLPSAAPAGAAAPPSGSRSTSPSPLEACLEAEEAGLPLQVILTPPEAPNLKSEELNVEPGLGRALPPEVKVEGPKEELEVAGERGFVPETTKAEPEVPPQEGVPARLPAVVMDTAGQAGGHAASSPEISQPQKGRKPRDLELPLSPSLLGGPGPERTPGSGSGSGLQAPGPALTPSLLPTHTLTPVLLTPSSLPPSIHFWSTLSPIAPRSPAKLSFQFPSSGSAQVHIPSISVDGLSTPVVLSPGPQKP
How it was run: as §1

[3] = target: T3, GABPA (Homo sapiens, UniProt Q06546 1-454); details: protein: recombinant; tags: N-terminal GST; dsDNA, one strand shown
T3 sequence: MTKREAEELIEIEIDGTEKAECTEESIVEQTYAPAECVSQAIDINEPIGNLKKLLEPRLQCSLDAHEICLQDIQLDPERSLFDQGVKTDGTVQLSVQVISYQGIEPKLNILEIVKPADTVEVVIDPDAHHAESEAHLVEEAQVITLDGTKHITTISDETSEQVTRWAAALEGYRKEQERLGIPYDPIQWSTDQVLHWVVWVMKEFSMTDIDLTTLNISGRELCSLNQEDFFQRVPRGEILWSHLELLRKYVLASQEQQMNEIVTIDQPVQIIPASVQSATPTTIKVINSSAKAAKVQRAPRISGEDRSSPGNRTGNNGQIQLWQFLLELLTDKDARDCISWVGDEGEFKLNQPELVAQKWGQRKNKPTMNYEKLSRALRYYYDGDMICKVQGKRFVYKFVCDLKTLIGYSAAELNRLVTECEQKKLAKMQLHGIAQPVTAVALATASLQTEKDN
How it was run: as §1

[4] = target: T4, ERG (Homo sapiens, UniProt P11308 1-479); details: protein: recombinant; tags: N-terminal GST; dsDNA, one strand shown
T4 sequence: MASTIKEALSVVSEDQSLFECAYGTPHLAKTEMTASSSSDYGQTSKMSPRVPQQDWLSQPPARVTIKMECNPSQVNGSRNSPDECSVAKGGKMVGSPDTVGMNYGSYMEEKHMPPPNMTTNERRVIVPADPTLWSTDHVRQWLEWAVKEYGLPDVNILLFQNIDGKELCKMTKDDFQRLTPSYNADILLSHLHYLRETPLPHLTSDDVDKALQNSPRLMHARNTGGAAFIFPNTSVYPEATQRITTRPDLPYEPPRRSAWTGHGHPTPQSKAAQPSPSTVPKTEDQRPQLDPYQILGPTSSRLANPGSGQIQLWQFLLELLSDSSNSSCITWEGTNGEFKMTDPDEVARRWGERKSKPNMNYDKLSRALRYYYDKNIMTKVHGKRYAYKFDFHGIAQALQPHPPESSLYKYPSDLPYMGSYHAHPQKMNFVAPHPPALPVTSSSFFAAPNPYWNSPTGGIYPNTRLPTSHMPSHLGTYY
How it was run: as §1

[5] = target: ELF1 (Homo sapiens, UniProt P32519 1-619); details: protein: recombinant; tags: N-terminal GST; dsDNA, one strand shown
How it was run: as §1

[6] = target: T5, EHF (Homo sapiens, UniProt Q9NZC4 1-300); details: protein: recombinant; tags: N-terminal GST; dsDNA, one strand shown
T5 sequence: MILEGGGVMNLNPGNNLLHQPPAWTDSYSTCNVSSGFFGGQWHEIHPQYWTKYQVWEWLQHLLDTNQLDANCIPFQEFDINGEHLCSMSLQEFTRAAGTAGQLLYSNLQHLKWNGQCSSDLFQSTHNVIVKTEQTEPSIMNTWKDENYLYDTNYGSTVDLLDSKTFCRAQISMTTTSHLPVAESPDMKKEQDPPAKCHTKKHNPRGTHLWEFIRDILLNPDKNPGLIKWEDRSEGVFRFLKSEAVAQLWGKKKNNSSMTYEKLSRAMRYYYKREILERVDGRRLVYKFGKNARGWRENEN
How it was run: as §1

[7] = target: SPI1 (Homo sapiens, UniProt P17947 1-270); details: protein: recombinant; tags: N-terminal GST; dsDNA, one strand shown
How it was run: as §1

[8] = target: SPIB (Homo sapiens, UniProt Q01892 1-262); details: protein: recombinant; tags: N-terminal GST; dsDNA, one strand shown
How it was run: as §1

[9] = target: T6, ELK3 (Homo sapiens, UniProt P41970 1-407); details: protein: recombinant; tags: N-terminal GST; dsDNA, one strand shown
T6 sequence: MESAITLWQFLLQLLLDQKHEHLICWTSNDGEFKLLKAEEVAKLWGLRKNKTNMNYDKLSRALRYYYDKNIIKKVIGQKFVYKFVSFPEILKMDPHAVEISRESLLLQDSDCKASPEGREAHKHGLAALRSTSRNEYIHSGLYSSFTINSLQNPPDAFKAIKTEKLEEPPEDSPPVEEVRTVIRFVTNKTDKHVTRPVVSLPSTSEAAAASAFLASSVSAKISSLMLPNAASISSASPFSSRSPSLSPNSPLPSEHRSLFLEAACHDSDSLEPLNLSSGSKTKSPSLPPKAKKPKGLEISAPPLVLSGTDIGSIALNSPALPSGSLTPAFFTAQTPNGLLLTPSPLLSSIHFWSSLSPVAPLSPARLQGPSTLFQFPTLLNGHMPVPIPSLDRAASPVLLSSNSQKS
How it was run: as §1

[10] = target: T7, FEV (Homo sapiens, UniProt Q99581 1-238); details: protein: recombinant; tags: N-terminal GST; dsDNA, one strand shown
T7 sequence: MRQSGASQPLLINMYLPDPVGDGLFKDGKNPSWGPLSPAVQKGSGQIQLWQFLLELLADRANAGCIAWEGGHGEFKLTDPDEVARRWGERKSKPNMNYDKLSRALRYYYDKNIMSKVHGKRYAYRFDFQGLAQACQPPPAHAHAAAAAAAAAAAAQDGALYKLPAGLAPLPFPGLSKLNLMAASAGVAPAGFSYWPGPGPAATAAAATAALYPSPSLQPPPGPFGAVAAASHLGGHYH
How it was run: as §1

[11] = target: ETV5 (Homo sapiens, UniProt P41161 1-510); details: protein: recombinant; tags: N-terminal GST; dsDNA, one strand shown
How it was run: as §1

[12] = target: HSF1 (Homo sapiens, UniProt Q00613 1-529); details: protein: recombinant; tags: N-terminal GST; chain copies: 3; dsDNA, one strand shown
How it was run: as §1

[13] = target: T8, SPIC (Homo sapiens, UniProt Q8N5J4 1-248); details: protein: recombinant; tags: N-terminal GST; dsDNA, one strand shown
T8 sequence: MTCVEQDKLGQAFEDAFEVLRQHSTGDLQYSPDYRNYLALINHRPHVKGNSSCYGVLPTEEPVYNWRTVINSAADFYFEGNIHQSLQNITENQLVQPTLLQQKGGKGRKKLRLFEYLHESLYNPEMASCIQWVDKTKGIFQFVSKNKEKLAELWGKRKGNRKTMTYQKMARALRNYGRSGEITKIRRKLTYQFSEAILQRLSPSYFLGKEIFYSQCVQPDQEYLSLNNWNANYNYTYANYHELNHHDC
How it was run: as §1

[14] = target: ELF4 (Homo sapiens, UniProt Q99607 1-663); details: protein: recombinant; tags: N-terminal GST; dsDNA, one strand shown
How it was run: as §1

[15] = target: T9, ELK4 (Homo sapiens, UniProt P28324-2 1-405); details: protein: recombinant; tags: N-terminal GST; dsDNA, one strand shown
T9 sequence: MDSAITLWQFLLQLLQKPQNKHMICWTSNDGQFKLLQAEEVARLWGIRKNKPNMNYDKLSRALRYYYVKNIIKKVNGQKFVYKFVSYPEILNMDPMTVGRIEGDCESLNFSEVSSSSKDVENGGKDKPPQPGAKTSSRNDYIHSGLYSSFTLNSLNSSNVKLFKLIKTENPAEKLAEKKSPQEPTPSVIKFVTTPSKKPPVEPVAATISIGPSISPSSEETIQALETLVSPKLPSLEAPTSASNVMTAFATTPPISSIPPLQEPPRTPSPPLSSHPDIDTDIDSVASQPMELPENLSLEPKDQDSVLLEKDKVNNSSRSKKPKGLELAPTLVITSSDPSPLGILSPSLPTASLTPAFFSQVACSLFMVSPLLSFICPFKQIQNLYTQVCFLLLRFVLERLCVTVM
How it was run: as §1

[16] = target: T10, ETV2 (Homo sapiens, UniProt O00321 1-342); details: protein: recombinant; tags: N-terminal GST; dsDNA, one strand shown
T10 sequence: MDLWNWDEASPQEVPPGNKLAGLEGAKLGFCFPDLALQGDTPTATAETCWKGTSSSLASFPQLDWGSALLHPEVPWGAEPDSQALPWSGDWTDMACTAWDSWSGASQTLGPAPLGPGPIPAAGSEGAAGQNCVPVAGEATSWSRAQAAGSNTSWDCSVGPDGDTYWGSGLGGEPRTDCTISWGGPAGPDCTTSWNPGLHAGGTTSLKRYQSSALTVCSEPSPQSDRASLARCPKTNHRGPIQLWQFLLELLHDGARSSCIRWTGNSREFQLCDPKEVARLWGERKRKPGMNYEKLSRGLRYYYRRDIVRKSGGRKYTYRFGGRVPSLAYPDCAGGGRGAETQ
How it was run: as §1

[17] = target: T11, ELF3 (Homo sapiens, UniProt P78545 1-371); details: protein: recombinant; tags: N-terminal GST; dsDNA, one strand shown
T11 sequence: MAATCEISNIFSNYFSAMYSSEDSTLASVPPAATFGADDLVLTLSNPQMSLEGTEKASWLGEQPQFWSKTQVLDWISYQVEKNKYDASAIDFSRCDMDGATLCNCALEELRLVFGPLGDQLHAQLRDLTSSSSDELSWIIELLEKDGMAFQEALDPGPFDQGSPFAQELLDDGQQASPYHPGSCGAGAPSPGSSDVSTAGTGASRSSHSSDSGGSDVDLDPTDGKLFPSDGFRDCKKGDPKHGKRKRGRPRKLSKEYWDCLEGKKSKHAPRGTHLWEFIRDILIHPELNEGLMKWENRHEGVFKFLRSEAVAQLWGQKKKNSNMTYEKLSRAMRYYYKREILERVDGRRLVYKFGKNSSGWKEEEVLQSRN
How it was run: as §1

[18] = target: CRX (Homo sapiens, UniProt O43186 1-299); details: protein: recombinant; tags: N-terminal GST; dsDNA, one strand shown
How it was run: as §1

[19] = target: ETV1 (Homo sapiens, UniProt P50549 1-477); details: protein: recombinant; tags: N-terminal GST; dsDNA, one strand shown
How it was run: as §1

Chain of ETV1 (P50549 whole entry): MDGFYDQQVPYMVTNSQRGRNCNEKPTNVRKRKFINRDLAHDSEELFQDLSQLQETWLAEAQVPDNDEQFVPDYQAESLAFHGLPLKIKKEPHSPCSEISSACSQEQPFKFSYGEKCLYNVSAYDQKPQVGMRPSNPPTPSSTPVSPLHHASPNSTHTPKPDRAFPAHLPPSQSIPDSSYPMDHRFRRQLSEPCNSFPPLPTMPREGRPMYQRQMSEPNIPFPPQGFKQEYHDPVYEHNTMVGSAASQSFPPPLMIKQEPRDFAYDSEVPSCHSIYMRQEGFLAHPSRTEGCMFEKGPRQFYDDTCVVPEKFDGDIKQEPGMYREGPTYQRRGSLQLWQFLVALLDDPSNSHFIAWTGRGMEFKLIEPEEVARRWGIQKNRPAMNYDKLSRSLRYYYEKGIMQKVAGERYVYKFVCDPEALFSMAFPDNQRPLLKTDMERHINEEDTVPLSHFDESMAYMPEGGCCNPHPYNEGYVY
Chain of ELF1 (P32519 whole entry): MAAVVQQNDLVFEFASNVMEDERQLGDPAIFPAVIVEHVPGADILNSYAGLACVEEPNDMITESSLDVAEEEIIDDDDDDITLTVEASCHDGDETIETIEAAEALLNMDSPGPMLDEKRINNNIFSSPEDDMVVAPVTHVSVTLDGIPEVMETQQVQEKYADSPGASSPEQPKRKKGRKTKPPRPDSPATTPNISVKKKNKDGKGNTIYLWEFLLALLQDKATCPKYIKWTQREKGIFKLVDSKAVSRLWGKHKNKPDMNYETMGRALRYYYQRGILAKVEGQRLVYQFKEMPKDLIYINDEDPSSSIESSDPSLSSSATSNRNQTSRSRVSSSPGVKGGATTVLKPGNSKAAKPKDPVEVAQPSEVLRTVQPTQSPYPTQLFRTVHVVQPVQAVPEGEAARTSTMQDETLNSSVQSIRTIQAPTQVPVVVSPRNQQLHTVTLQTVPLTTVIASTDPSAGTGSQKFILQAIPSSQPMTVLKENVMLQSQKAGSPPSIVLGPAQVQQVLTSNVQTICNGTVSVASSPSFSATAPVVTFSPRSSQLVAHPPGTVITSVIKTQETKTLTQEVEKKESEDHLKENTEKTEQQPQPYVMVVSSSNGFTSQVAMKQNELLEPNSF
Chain of ELF4 (Q99607 whole entry): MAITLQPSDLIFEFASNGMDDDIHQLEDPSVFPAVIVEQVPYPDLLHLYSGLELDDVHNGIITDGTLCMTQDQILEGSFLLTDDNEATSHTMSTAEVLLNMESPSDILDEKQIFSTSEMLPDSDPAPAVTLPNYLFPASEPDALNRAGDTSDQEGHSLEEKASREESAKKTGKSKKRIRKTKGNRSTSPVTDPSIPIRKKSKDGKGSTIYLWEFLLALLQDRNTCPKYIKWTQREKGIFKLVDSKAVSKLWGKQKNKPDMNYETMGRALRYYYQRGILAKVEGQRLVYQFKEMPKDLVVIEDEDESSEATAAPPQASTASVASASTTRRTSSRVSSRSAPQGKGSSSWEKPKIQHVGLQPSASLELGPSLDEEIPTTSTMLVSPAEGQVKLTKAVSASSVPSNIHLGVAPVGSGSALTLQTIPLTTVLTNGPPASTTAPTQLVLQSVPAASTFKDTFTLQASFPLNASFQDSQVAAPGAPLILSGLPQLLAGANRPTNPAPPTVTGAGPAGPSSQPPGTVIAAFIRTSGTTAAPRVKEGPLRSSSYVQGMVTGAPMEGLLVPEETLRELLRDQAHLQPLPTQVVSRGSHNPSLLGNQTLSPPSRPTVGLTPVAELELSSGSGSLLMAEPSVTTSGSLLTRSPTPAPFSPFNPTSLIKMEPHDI
Chain of HSF1 (Q00613 whole entry): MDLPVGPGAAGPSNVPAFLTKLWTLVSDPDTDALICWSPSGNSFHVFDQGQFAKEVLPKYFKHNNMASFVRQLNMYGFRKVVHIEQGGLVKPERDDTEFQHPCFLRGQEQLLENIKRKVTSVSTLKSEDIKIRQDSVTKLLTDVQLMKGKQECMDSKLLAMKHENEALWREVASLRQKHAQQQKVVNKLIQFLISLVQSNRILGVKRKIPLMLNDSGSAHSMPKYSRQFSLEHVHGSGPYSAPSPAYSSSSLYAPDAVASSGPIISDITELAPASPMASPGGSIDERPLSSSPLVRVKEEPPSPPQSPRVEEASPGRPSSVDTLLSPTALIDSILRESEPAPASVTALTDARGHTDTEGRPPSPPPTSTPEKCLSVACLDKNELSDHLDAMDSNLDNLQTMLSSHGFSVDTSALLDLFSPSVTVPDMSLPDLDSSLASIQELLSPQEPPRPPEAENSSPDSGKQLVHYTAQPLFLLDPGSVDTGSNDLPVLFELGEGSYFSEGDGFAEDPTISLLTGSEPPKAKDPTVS
Chain of SPIB (Q01892 whole entry): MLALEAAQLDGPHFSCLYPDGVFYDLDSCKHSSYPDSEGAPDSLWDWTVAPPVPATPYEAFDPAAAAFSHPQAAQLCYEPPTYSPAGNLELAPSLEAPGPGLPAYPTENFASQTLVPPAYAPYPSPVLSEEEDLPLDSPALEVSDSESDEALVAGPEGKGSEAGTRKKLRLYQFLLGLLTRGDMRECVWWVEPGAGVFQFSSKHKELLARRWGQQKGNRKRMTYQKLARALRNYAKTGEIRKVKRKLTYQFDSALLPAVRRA
Chain of CRX (O43186 whole entry): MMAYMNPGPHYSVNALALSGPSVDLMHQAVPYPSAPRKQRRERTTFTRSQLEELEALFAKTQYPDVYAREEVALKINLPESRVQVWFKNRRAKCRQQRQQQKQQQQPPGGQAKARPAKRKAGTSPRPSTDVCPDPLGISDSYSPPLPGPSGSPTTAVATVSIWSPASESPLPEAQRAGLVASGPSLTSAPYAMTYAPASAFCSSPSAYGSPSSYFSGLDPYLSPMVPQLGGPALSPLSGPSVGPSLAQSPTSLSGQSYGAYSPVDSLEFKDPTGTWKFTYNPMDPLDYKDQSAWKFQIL
Chain of ETV5 (P41161 whole entry): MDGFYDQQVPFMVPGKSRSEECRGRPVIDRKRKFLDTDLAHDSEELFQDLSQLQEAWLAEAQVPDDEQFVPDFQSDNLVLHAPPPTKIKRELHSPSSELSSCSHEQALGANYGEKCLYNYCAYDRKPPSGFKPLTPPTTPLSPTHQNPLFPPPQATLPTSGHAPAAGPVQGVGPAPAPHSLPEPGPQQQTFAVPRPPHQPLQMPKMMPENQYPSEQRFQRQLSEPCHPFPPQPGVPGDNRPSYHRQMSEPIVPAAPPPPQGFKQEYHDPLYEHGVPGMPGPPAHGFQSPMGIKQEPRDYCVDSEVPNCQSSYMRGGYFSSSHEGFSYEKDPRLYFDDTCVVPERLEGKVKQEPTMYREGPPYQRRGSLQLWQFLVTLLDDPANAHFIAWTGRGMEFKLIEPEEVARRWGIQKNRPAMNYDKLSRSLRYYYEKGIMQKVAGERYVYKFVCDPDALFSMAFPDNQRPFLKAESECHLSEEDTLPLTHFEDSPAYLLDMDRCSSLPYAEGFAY

ACATGC
binding signal [1]: 1.31 fold enrichment (6-mer frequency, TF over GST control)
binding signal [2]: 1.2 fold enrichment (6-mer frequency, TF over GST control)
binding signal [3]: 1.33 fold enrichment (6-mer frequency, TF over GST control)
binding signal [4]: 1.24 fold enrichment (6-mer frequency, TF over GST control)
binding signal [5]: 1.36 fold enrichment (6-mer frequency, TF over GST control)
binding signal [6]: 1.24 fold enrichment (6-mer frequency, TF over GST control)
binding signal [7]: 1.19 fold enrichment (6-mer frequency, TF over GST control)
binding signal [8]: 1.2 fold enrichment (6-mer frequency, TF over GST control)
binding signal [9]: 1.34 fold enrichment (6-mer frequency, TF over GST control)
binding signal [10]: 1.3 fold enrichment (6-mer frequency, TF over GST control)
binding signal [11]: 1.25 fold enrichment (6-mer frequency, TF over GST control)
binding signal [12]: 1.1 fold enrichment (6-mer frequency, TF over GST control)
binding signal [13]: 1.27 fold enrichment (6-mer frequency, TF over GST control)
binding signal [14]: 1.26 fold enrichment (6-mer frequency, TF over GST control)
binding signal [15]: 1.2 fold enrichment (6-mer frequency, TF over GST control)
binding signal [16]: 1.44 fold enrichment (6-mer frequency, TF over GST control)
binding signal [17]: 1.28 fold enrichment (6-mer frequency, TF over GST control)
binding signal [18]: 1.03 fold enrichment (6-mer frequency, TF over GST control)
binding signal [19]: 1.3 fold enrichment (6-mer frequency, TF over GST control)
